The campaign covered roughly 3,200 compounds. About 300 (9.4%) showed activity. This is one part of a sample in which actives are shown more often than they occur. Values without a mark were called inactive.
Test system: A673/TR/shEF
Test: cell viability (LOESS-normalised, relative to median of negative controls) (log2 ratio); higher = more viable cells (less compound effect), active = hit call of the paper (over 3 MAD below the median)
Details: treatment time: 72 h
How it was run: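 A673/TR/shEF Ewing sarcoma cells were plated at 1,500 per well in 384-well plates and cultured with or without doxycycline, added 24 h before compounds, to induce EWS-FLI1 shRNA knockdown. Library compounds at two or more concentrations, alongside DMSO controls, were applied for three days. Cell viability was measured by CellTiter-Glo luminescence on an Envision reader. Readings were LOESS-corrected per plate, divided by the median of negative controls and log2-transformed, and hits were wells lying at least three median absolute deviations from the median of all screened wells.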

[1] = 0.103 µM, library screen: screen3, EWS-FLI1 expression: high (no doxycycline)
[2] = 0.103 µM, library screen: screen3, EWS-FLI1 expression: low (doxycycline-induced shRNA knockdown)
[3] = 0.308 µM, library screen: screen3, EWS-FLI1 expression: high (no doxycycline)
[4] = 0.308 µM, library screen: screen3, EWS-FLI1 expression: low (doxycycline-induced shRNA knockdown)
[5] = 0.926 µM, library screen: screen3, EWS-FLI1 expression: high (no doxycycline)
[6] = 0.926 µM, library screen: screen3, EWS-FLI1 expression: low (doxycycline-induced shRNA knockdown)
[7] = 2.8 µM, library screen: screen3, EWS-FLI1 expression: high (no doxycycline)
[8] = 2.8 µM, library screen: screen3, EWS-FLI1 expression: low (doxycycline-induced shRNA knockdown)
[9] = 8.3 µM, library screen: screen3, EWS-FLI1 expression: high (no doxycycline)
[10] = 8.3 µM, library screen: screen3, EWS-FLI1 expression: low (doxycycline-induced shRNA knockdown)
[11] = 25 µM, library screen: screen3, EWS-FLI1 expression: high (no doxycycline)
[12] = 25 µM, library screen: screen3, EWS-FLI1 expression: low (doxycycline-induced shRNA knockdown)
[13] = 0.25 µM, library screen: screen1, EWS-FLI1 expression: high (no doxycycline)
[14] = 0.25 µM, library screen: screen1, EWS-FLI1 expression: low (doxycycline-induced shRNA knockdown)
[15] = 2.5 µM, library screen: screen1, EWS-FLI1 expression: high (no doxycycline)
[16] = 2.5 µM, library screen: screen1, EWS-FLI1 expression: low (doxycycline-induced shRNA knockdown)
[17] = 0.25 µM, library screen: screen2, EWS-FLI1 expression: high (no doxycycline)
[18] = 0.25 µM, library screen: screen2, EWS-FLI1 expression: low (doxycycline-induced shRNA knockdown)
[19] = 2.5 µM, library screen: screen2, EWS-FLI1 expression: high (no doxycycline)
[20] = 2.5 µM, library screen: screen2, EWS-FLI1 expression: low (doxycycline-induced shRNA knockdown)
[21] = 0.025 µM, library screen: screen2, EWS-FLI1 expression: high (no doxycycline)
[22] = 0.025 µM, library screen: screen2, EWS-FLI1 expression: low (doxycycline-induced shRNA knockdown)
[23] = 25 µM, library screen: screen2, EWS-FLI1 expression: high (no doxycycline)
[24] = 25 µM, library screen: screen2, EWS-FLI1 expression: low (doxycycline-induced shRNA knockdown)

`Cc1nc(N)sc1-c1ccnc(Nc2ccc(N3CCOCC3)cc2)n1` was tested, and the “cell viability (log2)” value [1] was 0.0411, the “cell viability (log2)” value [2] was 0.00948 and the “cell viability (log2)” value [3] was 0.0424. For the same compound, the “cell viability (log2)” value [4] was 0.0424, the “cell viability (log2)” value [5] was -0.0206 and the “cell viability (log2)” value [6] was 0.0867. The “cell viability (log2)” value [7] was -0.219 (active), the “cell viability (log2)” value [8] was 0.0313 and the “cell viability (log2)” value [9] was -0.377 (active). The “cell viability (log2)” value [10] was -0.083, the “cell viability (log2)” value [11] was -0.478 (active) and the “cell viability (log2)” value [12] was -0.719 (active).

With `COc1cccc(CN2CCN(Cc3cccc([N+](=O)[O-])c3)CC2)c1` the “cell viability (log2)” value [13] was 0.0814 and the “cell viability (log2)” value [14] was 0.112.

For `CC(C)c1c(O)ccc2c1CC[C@H]1[C@@](C)(CO)CCC[C@]21C`, the “cell viability (log2)” value [13] was 0.0632, the “cell viability (log2)” value [14] was 0.204 and the “cell viability (log2)” value [15] was 0.124. The “cell viability (log2)” value [16] was 0.239.

With `COC(=O)Nc1nc2ccc(C(=O)c3cccs3)cc2[nH]1` the “cell viability (log2)” value [13] was -0.83 (active), the “cell viability (log2)” value [14] was -0.22 (active) and the “cell viability (log2)” value [17] was -1.12 (active). For the same compound, the “cell viability (log2)” value [18] was -0.105 (active), the “cell viability (log2)” value [15] was -3.46 (active) and the “cell viability (log2)” value [16] was -1.25 (active). The “cell viability (log2)” value [19] was -2.04 (active) and the “cell viability (log2)” value [20] was -0.699 (active).

For `COC(=O)Nc1nc2ccc(C(=O)c3ccccc3)cc2[nH]1`, the “cell viability (log2)” value [21] was 0.179, the “cell viability (log2)” value [22] was 0.0844 and the “cell viability (log2)” value [13] was 0.0977. For the same compound, the “cell viability (log2)” value [14] was 0.025, the “cell viability (log2)” value [17] was 0.114 and the “cell viability (log2)” value [18] was 0.0886. For the same compound, the “cell viability (log2)” value [15] was -1.65 (active), the “cell viability (log2)” value [16] was -0.988 (active) and the “cell viability (log2)” value [19] was -2.05 (active). The “cell viability (log2)” value [20] was -0.641 (active), the “cell viability (log2)” value [23] was -3.34 (active) and the “cell viability (log2)” value [24] was -1 (active).

`COc1ccc(NC(=O)/C(=C/c2cccs2)NC(=O)c2cccs2)cc1` was tested, and the “cell viability (log2)” value [13] was 0.0675, the “cell viability (log2)” value [14] was 0.0437 and the “cell viability (log2)” value [15] was 0.0662. The “cell viability (log2)” value [16] was 0.0201.

`CC(C(=O)O)c1ccc(C(=O)c2cccs2)cc1` (centres undefined) was tested, and the “cell viability (log2)” value [13] was 0.0835, the “cell viability (log2)” value [14] was 0.0129 and the “cell viability (log2)” value [15] was 0.155. The “cell viability (log2)” value [16] was -0.0021.

With `COC(=O)Nc1nc2ccc(Sc3ccccc3)cc2[nH]1` the “cell viability (log2)” value [21] was 0.076, the “cell viability (log2)” value [22] was 0.0311 and the “cell viability (log2)” value [1] was 0.039. The “cell viability (log2)” value [2] was 0.0842, the “cell viability (log2)” value [13] was 0.0605 and the “cell viability (log2)” value [14] was 0.108. For the same compound, the “cell viability (log2)” value [17] was 0.237, the “cell viability (log2)” value [18] was 0.0195 and the “cell viability (log2)” value [3] was 0.0857. For the same compound, the “cell viability (log2)” value [4] was 0.103, the “cell viability (log2)” value [5] was 0.0228 and the “cell viability (log2)” value [6] was 0.0229. For the same compound, the “cell viability (log2)” value [15] was 0.101, the “cell viability (log2)” value [16] was 0.0874 and the “cell viability (log2)” value [19] was 0.103. For the same compound, the “cell viability (log2)” value [20] was 0.0543, the “cell viability (log2)” value [7] was -0.667 (active) and the “cell viability (log2)” value [8] was -0.0556. For the same compound, the “cell viability (log2)” value [9] was -1.42 (active), the “cell viability (log2)” value [10] was -0.611 (active) and the “cell viability (log2)” value [23] was -2.26 (active). For the same compound, the “cell viability (log2)” value [24] was -0.937 (active), the “cell viability (log2)” value [11] was -1.77 (active) and the “cell viability (log2)” value [12] was -0.629 (active).

`COC(=O)c1ccccc1` was tested, and the “cell viability (log2)” value [13] was 0.0726, the “cell viability (log2)” value [14] was 0.05 and the “cell viability (log2)” value [15] was 0.155. For the same compound, the “cell viability (log2)” value [16] was 0.0447.

`CC(C(=O)O)c1cccc(C(=O)c2ccccc2)c1` (centres undefined) was tested, and the “cell viability (log2)” value [1] was 0.106, the “cell viability (log2)” value [2] was 0.0412 and the “cell viability (log2)” value [13] was 0.12. For the same compound, the “cell viability (log2)” value [14] was -0.0201, the “cell viability (log2)” value [17] was 0.204 and the “cell viability (log2)” value [18] was 0.13. For the same compound, the “cell viability (log2)” value [3] was 0.093, the “cell viability (log2)” value [4] was 0.102 and the “cell viability (log2)” value [5] was 0.0295. For the same compound, the “cell viability (log2)” value [6] was 0.058, the “cell viability (log2)” value [15] was 0.103 and the “cell viability (log2)” value [16] was 0.0158. For the same compound, the “cell viability (log2)” value [19] was 0.122, the “cell viability (log2)” value [20] was 0.173 and the “cell viability (log2)” value [7] was 0.145. The “cell viability (log2)” value [8] was 0.11, the “cell viability (log2)” value [9] was 0.0932 and the “cell viability (log2)” value [10] was 0.0536. For the same compound, the “cell viability (log2)” value [11] was 0.0365 and the “cell viability (log2)” value [12] was 0.131.

From the supplement of paper PMC6089552
